Source: PubChem (several laboratories)
Rows were chosen to be rich in hits. Some 12% of all compounds tested hit in one or more screens of this group.
L major viab = Leishmania major promastigote growth inhibition, primary screen; Leishmania major promastigotes, resazurin fluorescence viability; inhibition, % at 10 µM; hit rate 9% among 200,000; in the data active = inhibition above about 50%;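 also: promastigotes grown with compound for 44 hours at 28 °C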
ROMK primary = ROMK potassium channel modulators, primary screen, cell-based, thallium flux, MLSMR library; AID 1918, 2009; B-score at 10 µM; hit rate 2% among 130,000; Tet-inducible ROMK, thallium flux fluorescence; actives lie on both sides; ATP-sensitive inward rectifier potassium channel 1 (Homo sapiens), P48048;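 active = signal ratio slope over the read window, or its plate-corrected B-score, at least 3 SD from the plate mean, either direction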;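 also: B-score of the F/F0 ratio slope over 7 to 12 s after thallium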
Target sequence (P48048 whole entry, looked up): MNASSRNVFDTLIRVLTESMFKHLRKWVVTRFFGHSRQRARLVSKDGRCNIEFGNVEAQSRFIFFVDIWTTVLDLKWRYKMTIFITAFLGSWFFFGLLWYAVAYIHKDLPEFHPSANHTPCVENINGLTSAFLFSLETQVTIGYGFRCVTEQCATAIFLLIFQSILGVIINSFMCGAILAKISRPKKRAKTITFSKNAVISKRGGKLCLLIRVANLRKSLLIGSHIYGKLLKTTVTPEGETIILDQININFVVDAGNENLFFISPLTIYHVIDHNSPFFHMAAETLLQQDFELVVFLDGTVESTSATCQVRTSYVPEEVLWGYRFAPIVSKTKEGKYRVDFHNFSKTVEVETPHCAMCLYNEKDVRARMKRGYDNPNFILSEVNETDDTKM
Calpain2 inh = inhibitors of pig calpain II, primary screen, biochemical, fluorogenic peptide substrate, 1536-well | purified calpain II, 30 min | hit rate 0.37% among 220,000 | inhibition, % at 16 µM;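 active = inhibition above about 50%, limit read from the data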
WT yeast gro inh = growth inhibition of WT strain, primary screen, mitochondrial fusion inhibitor project, WT and mutant strains, chemical genetic; mitochondrial fusion phenotypic screen; inhibition, % at 10 µM; hit rate 2.1% among 190,000; in the data active = inhibition above about 58%; tested in S. cerevisiae
Cl transport mod = KCC2 cotransporter modulators, thallium flux, primary screen, cell-based, HEK293 KCC2, FluoZin-2 fluorescence, MLSMR; KCC2 cells, thallium flux FluoZin-2 fluorescence; B-score of Tl+ flux slope (higher = more flux/activation; lower = inhibition) at 10 µM; hit rate 2.2% among 190,000;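 active = thallium flux slope and its plate-corrected score both differing from the plate sample mean at a set confidence after two filtering rounds, in either direction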;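 also: slope of fluorescence scaled to starting intensity during 10 to 20 s after thallium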
* marks the source's active call; other numbers are inactive results; i = inactive; x = no result given.

SMILES	L major viab	ROMK primary	Calpain2 inh	WT yeast gro inh	Cl transport mod
S=C(NCc1ccccn1)Nc1ccc(Br)cc1Cl	-10.5	-0.363	-13.4	55.3	-0.0473
C=CCc1c(C)nc(SC)nc1Nc1ccc(C(C)=O)cc1	70.7*	-0.163	0.8	-1.1	-1.33
CCS(=O)(=O)NCC(c1cccnc1)N1CCN(c2ccc(F)cc2)CC1 (stereo not drawn)	69.2*	0.187	-0.3	-7.9	x
C=CCN(CC=C)c1nc2ccccc2nc1C(C#N)C(=O)OCCOC (stereo not drawn)	8.7	x	-221.8	59.4*	-2.2
CC1(C)CC2CC(C)(CN2S(=O)(=O)c2ccc(C(=O)Nc3cccc(S(=O)(=O)N4CCOCC4)c3)cc2)C1 (stereo not drawn)	99.2*	x	-43.8	1.2	-0.799
CC1CCCCC1NC(=O)CO/N=C/c1ccccc1OC(F)F (stereo not drawn)	7.5	-0.115	15.0	-3.6	0.466
Cc1cnc(C(=O)Nc2cccc3cccnc23)cn1	97.4*	x	-11.6	-5.7	-0.544
CSc1ccc(CN2CCCC(CNC(=O)c3ccc(F)cc3)C2)cc1 (stereo not drawn)	84.1*	0.227	21.7	5.4	x
O=C(CN1C(=O)COc2ccccc21)N(Cc1cccnc1)Cc1ccccc1F	96.4*	x	-23.2	-0.9	-1.81
CC(=O)CCc1oc2c([N+](=O)[O-])cccc2c1-c1ccc(C)o1	-3.1	0.129	28.8	68.8*	-0.507
COc1ccccc1OCC(=O)N/N=C1\CCCCc2ccccc21	x	x	-8.5	x	-2.62
Cc1ccccc1/C(N)=N/OC(=O)N1c2ccccc2Sc2ccccc21	92.8*	-1.58	-34.2	83.1*	x
CCNS(=O)(=O)c1c(C)cc(C)c(N(C)S(=O)(=O)c2ccccc2)c1C	6.2	0.495	-7.7	-13.0	-1.87
Cc1cccc(CSC2=NCCN2C(=O)c2ccc(Br)o2)c1	-2.4	x	19.4	15.9	-0.274
Cc1noc(C)c1COc1cccc(C(=O)NCCc2c[nH]c3ccccc23)c1	19.6	-0.103	-1.3	-7.2	-1.64
Cc1cc(NC(=O)CCC(=O)N(Cc2cccs2)C(C(=O)NC2CCCC2)c2cccnc2)no1 (stereo not drawn)	-5.3	x	0.6	-14.7	0.0228
CCOC(=O)c1ccc(-n2c(CN3CCN(CC)CC3)nc3ccc([N+](=O)[O-])cc3c2=O)cc1	0.0	0.611	-28.0	2.8	0.116
Cc1ccc(CNc2ccc3c(c2)OCO3)cc1	100.3*	x	-13.1	19.9	0.431
COc1ccc(C(=O)N2c3ccccc3C=CC2C#N)cc1 (stereo not drawn)	-1.4	x	-3.6	-19.8	-0.132
Cc1ccc(NP(=O)(Nc2ccc(C)cc2)Nc2ccc(C)cc2)cc1	57.6*	-0.362	31.6	-8.1	-0.52
COc1ccc(C2=NN(C(=O)c3cccs3)C(c3ccccc3OC)C2)cc1OC (stereo not drawn)	26.5	-0.409	i	66.8*	-0.572
O=C(N/N=C/c1ccccn1)c1[nH]c2ccc([N+](=O)[O-])cc2c1-c1ccccc1	98.3*	1.62	-56.6	64.6*	2.74
COc1ccc(C(=O)C2CCCN(Cc3c(C)[nH]c4ccccc34)C2)c(OC)c1 (stereo not drawn)	97.0*	1.21	-32.0	-1.7	x
O=C(/C=C/c1cccc(OCc2ccccc2)c1)c1cccnc1	99.7*	x	-16.6	-12.2	-0.529
O=C(c1cc2sccc2n1Cc1ccc(F)cc1)N1CCN(c2nc3ccccc3s2)CC1	83.8*	-0.759	-83.1	13.7	-1.3
SMILES	L major viab	ROMK primary	Calpain2 inh	WT yeast gro inh	Cl transport mod
COc1ccccc1N1CCN(C(=O)CN(c2ccccc2OC)S(=O)(=O)c2ccccc2)CC1	1.6	-0.935	-18.6	16.5	-0.225
CN1CCN(c2nc(-c3cc4ccccc4o3)cs2)CC1	68.5*	x	-4.9	34.7	0.488
Cc1nn(-c2ccc(F)cc2)c2sc(C(=O)N3CCCCCC3)cc12	-0.7	-1.93	50.4*	20.5	-0.901
CCOC(=O)C1CCN(Cc2cnc(NC(=O)OC)s2)CC1	-0.7	-0.014	-32.0	7.3	0.217
CCOC(=O)N1CCN(C(=O)CCSc2ccccc2)CC1	-5.0	-0.114	-5.6	20.3	x
CCOC(=O)c1cccc(NC(=O)Nc2ccc3c(c2)C(=O)OC3)c1	x	0.387	1.4	x	0.16
O=C(O)c1ccc(Sc2nnnn2-c2ccccc2)c([N+](=O)[O-])c1	-5.7	x	7.7	-0.9	1.39
Cc1cc(NC(=O)CCC(=O)N(c2ccccc2)C(C(=O)NC2CCCC2)c2cccs2)no1 (stereo not drawn)	7.6	x	-27.6	2.2	-0.249
CC1Cc2nc(SCC(=O)NCc3ccco3)n(Cc3ccccc3)c(=O)c2S1 (stereo not drawn)	5.5	x	-26.2	2.0	-0.795
COC(=O)NNC(=O)C12CC3CC(CC(C3)C1)C2	-4.0	x	-14.8	-0.1	1.96
Cc1cccc(NC2=NC(=S)N(CC#N)C23CCCCC3)c1	2.9	x	1.1	2.9	2.1
CCCCCOP(=O)(OCCCCC)C1(NS(=O)(=O)c2ccccc2)C=CC(=O)c2ccccc21 (stereo not drawn)	99.7*	x	23.7	14.2	0.87
C=C1C(C(=O)N2CCOCC2)C1C(=O)N1CCOCC1 (stereo not drawn)	-1.7	x	3.3	7.1	0.865
CCN(CC)S(=O)(=O)c1ccc(C(=O)OC2CCCCC2CN(C)C)cc1 (stereo not drawn)	12.0	x	3.7	-7.8	-0.197
COc1ccc(CNc2nc3c(c(=O)n(Cc4ccc(Cl)cc4)c(=O)n3C)n2C)cc1	-3.0	-0.721	84.4*	-4.7	-1.13
Cc1ccc(C)c2[nH]c(=O)c(CN(CCN3CCOCC3)Cc3nnnn3CC3CCCO3)cc12 (stereo not drawn)	6.4	x	-43.6	-7.3	1.21
O=C1C2C3C=CC(c4ccccc4)(C2C(=O)N1c1cccc(Cl)c1)C1C(=O)N(c2cccc(Cl)c2)C(=O)C31 (stereo not drawn)	68.0*	x	-2.0	14.7	-0.207
O=[N+]([O-])c1ccc(-c2ccc(/C=N/Nc3nc(N4CCCCC4)nc(N4CCCCC4)n3)o2)cc1	14.8	-1.17	-80.6	7.8	0.63
Cc1ccc2c(CN3CCN(CCO)CC3)cc(=O)oc2c1C	54.9*	-1.56	1.7	5.0	0.0772
O=[N+]([O-])c1cccc(/C=N/Nc2nc(N3CCCCC3)nc(N3CCCCC3)n2)c1	75.8*	x	-50.4	44.8	-0.087
C=CCn1c(SCc2c(C(=O)OC)sc(N)c2C(=O)OC)nnc1-c1ccc(Br)cc1	99.2*	-1.38	15.0	9.7	1.65
Cc1cc(CNCc2cn(C)nc2-c2ccc(Oc3ccccc3)cc2)on1	59.6*	-0.259	-18.3	18.7	-1.09
O=[N+]([O-])c1cn(Cc2ccc(Cl)cc2)cn1	63.6*	-0.613	-1.8	-14.3	-0.00347
CCN(CC)C(=S)NC(=O)c1ccc(Cl)cc1Cl	-0.4	1.44	-30.1	15.4	11.7*
Cc1cc([N+](=O)[O-])nn1CCC(=O)Nc1nccs1	-5.6	0.48	-32.3	-4.4	-0.0378
CCC(CC)COC(=O)C(C#N)c1nc2ccccc2nc1N1CCN(CC)CC1 (stereo not drawn)	100.5*	x	-108.3	58.5	x
CCCCOc1ccc(NC(=O)CCSc2nccn2C)cc1	3.0	0.132	20.6	-0.1	-0.157
N/C(Cc1cccc2ccccc12)=N\OC(=O)COc1ccccc1	-7.0	0.406	1.1	30.0	0.0301
N#CC(Sc1ccccn1)c1ccc(Cl)cc1 (stereo not drawn)	-2.6	-1.16	-4.3	73.1*	-0.542
Nc1nc(-c2ccccc2)nc2sc3c(c12)CCCC3	60.0*	-0.533	0.1	5.2	0.306
